# Bioassay records: PubChem BioAssay, Broad Institute
# NSD2 HMT inh = NSD2 histone methyltransferase inhibitors, primary screen, biochemical, AlphaScreen, single concentration, set 2; Histone-lysine N-methyltransferase NSD2 (Homo sapiens), O96028; NSD2 peptide methylation, 120 min; inhibition, % at 12.5 µM; 0.54% of 310,000 active; AID 743445, 2014; in the data active = inhibition above about 50%
# miR-122 sensor = miR-122 Renilla sensor signal increase in Huh7, primary screen, miR-122 inhibitor project, cell-based, single point, plate reader. Huh7 miR-122 Renilla luciferase sensor, 48 h; neutral wells = 0, positive control = 100. activation (reporter increase), % at 12.5 µM. 0.3% of 340,000 active;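 active = mean replicate activation score at least 90 and every replicate individually at or above 90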;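 also: higher luciferase means less miR-122 activity so hits act as miR-122 inhibitors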
# RAD52 anneal inh = RAD52 DNA annealing inhibitors, primary screen, biochemical, FRET, single point, set 2; DNA repair protein RAD52 homolog (Homo sapiens), P43351; recombinant RAD52 DNA annealing, FRET fluorescence; inhibition, % at 18.7 µM; 0.46% of 360,000 active;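 active = every replicate showing at least 50% inhibition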
# MLL AF4-AF9 inh = inhibitors of AF4 peptide binding to AF9, primary screen, biochemical, AlphaScreen, biotin-AF4 peptide, FLAG-AF9, single point; 0.47% of 350,000 active; Protein AF-9 (Homo sapiens), P42568; inhibition, % at 10 µM;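 active = every replicate reaching a set inhibition limit, whatever the replicate mean, cut at about 25% in these data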
# CASP6 VEID inh = human caspase-6 inhibitors, primary screen, biochemical, VEID-R110 fluorescence, single point, set 2. P55212. purified caspase-6, Z-VEID-R110 cleavage fluorescence. inhibition, % at 12.5 µM. 0.53% of 350,000 active. AID 686996, 2013;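 active = mean inhibition across replicates at least about 35%, with every replicate also reaching that limit, limit read from the data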
# Numbers stand for hits; – = inactive; · = no result given; ! = not active in a repeat. The list is not random: actives were taken first. Their share in the collection is about 1.5%.
SMILES,NSD2 HMT inh,miR-122 sensor,RAD52 anneal inh,MLL AF4-AF9 inh,CASP6 VEID inh
COc1ccc2c3c(n(C)c2c1)[C@@H](CO)NCC31CN(Cc2ccc(-c3ccccn3)cc2)C1,·,·,95.9,45.0,–
CO[C@@H]1CN(C)C(=O)c2cc(NS(=O)(=O)c3ccccc3)ccc2OC[C@H](C)N(Cc2nccs2)C[C@@H]1C,·,·,–,–,–
CO[C@H]1CN(C)C(=O)c2ccc(NC(=O)Nc3cc(Cl)cc(Cl)c3)cc2OC[C@H](C)NC[C@@H]1C,·,·,–,–,–
CC1CCCN(C(=O)Cn2nnc(-c3cccnc3)n2)C1 (configuration not stated),–,91.4,·,·,·
Fc1cccc(-c2ccc([C@@H]3[C@@H]4CN(Cc5nccs5)C[C@H]3N4)cc2)c1,·,·,–,–,–
CS(=O)(=O)Nc1ccc2c(c1)[C@H]1C[C@H](CC(=O)NCC(F)(F)F)O[C@@H](CO)[C@H]1O2,·,–,–,–,–
CN(c1ncc(C(F)(F)F)cc1Cl)n1cc(C(N)=O)c2ccccc2c1=O,110,–,·,·,·
O=C(CSc1nccn1-c1ccccc1)NCc1ccc(F)cc1,–,–,–,–,–
Fc1ccccc1C1c2[nH]c3ccccc3c2CCN1Cc1cccn1-c1ncccn1 (configuration not stated),–,–,–,27,–
O=C([C@H]1[C@H](CO)[C@H]2Cn3c(ccc(-c4ccccc4F)c3=O)[C@@H]1N2C(=O)C1CC1)N1CCOCC1,·,–,–,–,–
O=C(COC(=O)c1ccccc1)NC1CCCC1,–,–,–,–,–
[O-][n+]1c2ccccc2[n+]([O-])c2cc(O)ccc21,–,·,–,–,68
CO[C@@H]1CN(C)C(=O)c2ccc(NC(C)=O)cc2OC[C@@H](C)N(C(=O)c2ccc(F)cc2)C[C@@H]1C,·,–,–,–,–
C[C@@H]1CN([C@@H](C)CO)C(=O)c2cc(NS(=O)(=O)c3ccc(Cl)cc3)ccc2O[C@@H]1CN(C)Cc1ccc(C(F)(F)F)cc1,·,–,·,·,·
Cc1ccccc1S(=O)(=O)N1CCCCN2[C@@H](CO)[C@H](c3ccc(-c4ccccc4)cc3)[C@@H]2C1,·,–,71.1,–,–
COc1ccc(-c2ccc3c(c2)[C@@H]2[C@@H](CCN2Cc2ccccc2F)[C@H](CO)N3)cc1,·,·,–,26.1,–
COc1ccc(OC)c(S(=O)(=O)N/N=C\c2ccc3c(c2)OCO3)c1,–,105,–,–,–
CN(C)c1ccc(/C=C/C(=O)c2ccc(O)cc2)cc1,·,–,–,–,–
COc1nc(NCCc2ccc(OC)c(OC)c2)nc(OC)n1,–,–,·,·,·
COc1ccc(NC(=O)N(C)C[C@H]2OCCCC[C@H](C)Oc3ccc(NS(=O)(=O)c4ccccc4)cc3C(=O)N([C@@H](C)CO)C[C@H]2C)cc1,·,·,–,–,–
O=C1NC(Cc2ccc(O)cc2)c2nc3ccc(Br)cc3c(=O)n2-c2ncccc21 (configuration not stated),·,–,–,–,40
COc1ccc(NC(=O)N[C@H]2C=C[C@H](CC(=O)NC3CCCCC3)O[C@@H]2CO)cc1,·,·,–,–,–
C[C@H]1CN([C@@H](C)CO)C(=O)c2cc(NS(C)(=O)=O)ccc2O[C@H]1CN(C)S(=O)(=O)c1cccs1,·,–,–,–,–
Cn1c(-c2cccc(Br)c2)cnc1NCc1ccccc1O,–,–,–,26,–
COc1ccc2c3c(n(C)c2c1)[C@H](CO)NCC31CN(CC2CCOCC2)C1,·,·,75.8,35.1,–
SMILES,NSD2 HMT inh,miR-122 sensor,RAD52 anneal inh,MLL AF4-AF9 inh,CASP6 VEID inh
CCCCN1C(=O)/C(=C2\SC(N3CCCCC3)=NC2=O)c2ccccc21,–,–,·,·,·
O=C(COc1ccccc1-c1ccccc1)N/N=C/c1cccc2ccccc12,–,–,·,·,·
COc1ccc2nc(-c3ccco3)c(-c3ccco3)nc2c1,–,–,–,–,47.1
CS(=O)(=O)N(CC(=O)Nc1cccc(F)c1)c1cccc([N+](=O)[O-])c1,–,277,·,·,·
O=C(Cn1cnc([N+](=O)[O-])n1)c1ccc(O)c(O)c1,–,–,–,–,43
C[C@H](CO)N1C[C@H](C)[C@@H](CN(C)C(=O)c2ccccc2)OCCCC[C@H](C)Oc2ccc(NS(=O)(=O)c3ccc(F)cc3)cc2C1=O,·,–,–,–,–
COc1ccccc1NC1=C(N2CCCCC2)C(=O)c2ccccc2C1=O,93,·,·,·,·
Cc1ccc(C)c(C(=O)c2ccccc2NC(=O)c2ccccn2)c1,–,–,–,–,–
Cc1ccc(S(=O)(=O)c2c(N)n(Cc3ccco3)c3nc4ccccc4nc23)cc1,–,121.4,–,·,–
COc1ccc2c3c(n(C)c2c1)[C@H](CO)NCC31CCN(Cc2ccc(-c3ccccn3)cc2)CC1,·,·,82.3,30.3,·
Cc1noc(C)c1NC(=O)N(C)C[C@@H]1Oc2ccc(NC(=O)NC(C)C)cc2CC(=O)N([C@@H](C)CO)C[C@@H]1C,·,–,–,–,–
COc1nc(Nc2cccc(F)c2)nc(OC)n1,–,–,–,–,–
COC(=O)CCCC1=CC2=CC(=O)C(C)(OC(=O)c3cccs3)C(=O)C2=CN1Cc1ccco1 (configuration not stated),·,–,–,–,47
Cc1nc2c(nc1C)C(=O)c1ccccc1C2=O,–,–,–,–,36
COc1cccc(S(=O)(=O)N[C@@H]2CC[C@@H](CC(=O)NCc3ccc(Cl)cc3)O[C@H]2CO)c1,·,·,–,–,–
O=C(O)c1cccc(S(=O)(=O)Nc2ccccc2Cc2ccccc2)c1,–,·,–,43.8,–
Cc1ccc(C(=O)NCCN2C3=NC[C@H](Cc4ccc(O)cc4)N3C[C@H]2Cc2ccc(O)cc2)cc1Br,·,·,–,29,–
CCOc1ccccc1N1CCN(C(=O)c2cc3ccccc3cc2OC)CC1,–,129.9,–,–,–
